Screening data as filed in PubChem.
Vaccinia Venus: inhibitors of vaccinia virus (Venus reporter); AID 720580; Vaccinia virus Venus reporter expression, fluorescence; 330,000 compounds, 0.46% hits; Potency, µM (highest dose often 36.5 µM), for inactives: at the highest dose activity change, negative = inhibition, hits mostly inhibitors; calls by dose curve; tested in A549 cells; also: potency is read from the fitted curve at half-maximal effect; nearly all actives have a fitted effect of over 30% in size
HCMV antiviral: human cytomegalovirus inhibition. HFF cells, HCMV-luciferase reporter, 72 h; hits give low values. activity change, negative = inhibition, % at 57.5 µM. 410,000 compounds, 4.5% hits. AID 1259415; in the data active = activity change below about -60%; inconclusive = no clear call, values can overlap the other calls; inactive = above about -39%
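Compounds were evaluated in HFFs infected with an HCMV luciferase reporter virus (MOI 1 PFU/cell). Luciferase in lysates collected 72 h post infection served as the replication measure.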
Vaccinia mCherry: inhibitors of vaccinia virus infection (mCherry reporter signal); Vaccinia virus mCherry reporter infection, fluorescence; Potency, µM (highest dose often 36.5 µM), for the others: at the top dose activity change, negative = inhibition, hits mostly inhibitors; 310,000 compounds, 0.63% hits; AID 720579; calls by dose curve; tested in A549 cells; also: potency is read from the fitted curve at half-maximal effect; nearly all actives have a fitted effect of over 35% in size
MARV entry inh: Marburg virus entry inhibition; AID 540276; Potency, µM (top dose mostly 37.8 µM), without a hit: top-dose activity change, negative = inhibition, most hits filed as inhibitors; Marburg virus pseudotyped entry inhibition, cell reporter; 300,000 compounds, 1.8% hits; calls by dose curve; tested in HEK293 cells; also: potency is read from the fitted curve at half-maximal effect
LASV entry inh: blocks Lassa virus binding to or entry into cells; 300,000 compounds, 1.2% hits; Potency, µM (doses to about 37.9 µM), without a hit: at the highest dose activity change, negative = inhibition, actives largely listed as inhibitors; Lassa virus pseudotype entry inhibition, cell reporter; calls by dose curve; tested in HEK293 cells; also: potency is read from the fitted curve at half-maximal effect; nearly all actives have a fitted effect of over 50% in size
FMDV inh: blocks foot and mouth disease virus. FMDV antiviral cell-based qHTS. Potency, µM (titrated, usually from 57.9 µM), for inactives: at the highest dose activity change, negative = inhibition, hits mostly inhibitors. 410,000 compounds, 1.2% hits. AID 1159524; calls by dose curve; tested in HEK293T cells; also: read-out not given here; potency is read from the fitted curve at half-maximal effect; nearly all actives have a fitted effect of over 45% in size
* marks the source's active call; other numbers are inactive results; i = inactive; u = inconclusive; x = not tested or not shown; + = active, no number; ! = not active in a repeat; [ ] = dose if it differs, or a comment. This is a sample that favours compounds with a hit; in the whole collection about 6.5% have one here. % is scaled to controls: 0 for no effect and ±100 for the full control effect.

SMILES	Vaccinia Venus	HCMV antiviral	Vaccinia mCherry	MARV entry inh	LASV entry inh	FMDV inh
O=c1c2ccccc2nc(/C=C/c2ccccc2O)n1-c1ccccc1O	x	-98*	x	x	x	x
CCOC(=O)N1CCC(NC(=O)C2CCCN(S(=O)(=O)c3ccc4c(c3)oc(=O)n4C)C2)CC1 (configuration not stated)	-7%	-63*	-11%	9%	-16%	x
COc1ccc(N2CCN(C(=O)Cc3noc4ccc(C)cc34)CC2)cc1	-6%	-10	-1%	x	-10%[46.1 µM]	-21%
COc1cc(=O)n2c(c1C(=O)NCc1ccco1)CCN(Cc1ccc3nsnc3c1)CC2	0%	x	-2%	x	x	-15%
CCOC(=O)N1CCN(C(=O)c2cc(COc3ccc4ncccc4c3)on2)CC1	-22%	-74*	-21%	u	-13%[46.1 µM]	u
CS(=O)(=O)N(Cc1ccc(Cl)cc1)c1ccc(C(=O)N2CCN(c3ccccc3)CC2)cc1	x	-6	x	u	-23%	u
Cc1nnc(N2CCOCC2)c2nn(-c3ccccc3)c(C)c12	-16%	u	-14%	-24%	u	-17%
COc1cccc(C2N(c3ccc(Cl)cc3)C(=O)C3CCCN32)c1 (configuration not stated)	-2%	24	-13%	x	x	9%
[O-][n+]1onc2c1CCc1c-2nn(-c2ccccc2Cl)[n+]1[O-]	1.3µM*	-100*	1µM*	u	u	x
CN1CCc2cc(Cl)c(O)cc2[C@@H](c2ccccc2)C1	-13%	-65*	-13%	-10%	0%	1.3µM*!
CC(C)NCC(O)(c1ccc(Cl)cc1)c1ccc(Cl)cc1	-12%	u	-19%	u	-12%[46.1 µM]	-10%
CCOc1ccc2[nH]cc(C(=O)NCc3ccc(F)cc3)c(=O)c2c1	x	-71*	x	x	x	0%
O=C(NCCCCc1ccccc1)c1nn(-c2ccccc2F)nc1CO	-6%	-20	-7%	-2%[46.1 µM]	-3%[46.1 µM]	0%
Cc1ccc2c(c1)N(C(=O)Nc1cccc3c1CCCC3)CCO2	-9%	-4	-18%	x	2%[46.1 µM]	u
COc1ccc(-c2ccc3c(c2)CN(c2cccc(Cl)c2)Cc2cnnn2-3)cc1	-2%	-102*	i	x	x	-17%
COc1ccc(-n2c(C)c(C(C)=O)c(C(C)=O)c2C)cc1OC	-7%	3	-11%	-27%	-26%	-24%
COC(=O)C1=C(C)N(CC2CC2)C(N(C)Cc2ccc(OC)cc2)=NC1c1ccccc1 (configuration not stated)	x	x	x	-14%[14.2 µM]	x	x
COCCNc1nc(Oc2ccc(NC(C)=O)cc2)c2sc(-c3ccccc3)cc2n1	u	-16	-14%	x	x	-18%
O=C(Nc1cccc(F)c1)C1CCN(S(=O)(=O)c2ccc3[nH]c4c(c3c2)CCCCC4)CC1	u	+	-24%	x	u	0%
COc1ccc(NC(=O)c2c(C)noc2-c2snnc2C)cc1	-18%	-32	i	10µM*	u	12%
Cc1cccc(Nc2c3c(nc4ccccc24)CCC3)c1	-20%	-34	-18%	11µM*	u	u
COc1cccc(NC(=O)CCN2CCN(c3ccccc3)CC2)c1	-7%[7.34 µM]	-75*	-3%[7.34 µM]	6%[46.1 µM]	u	-26%
O=C(NCc1ccco1)C1CCCN(S(=O)(=O)c2ccc(-n3cnnn3)cc2)C1 (configuration not stated)	-5%	-1	-12%	-23%	0%	-8%
CCN(CC)S(=O)(=O)c1ccc(NC(=O)CCc2c(C)nc3cc(-c4ccc(Cl)cc4)nn3c2C)cc1	-28%	-76*	-2%	u	u	u
Cc1cc(C)n2cc(CSc3nnc(-c4ccccc4)c(-c4ccccc4)n3)nc2n1	x	-9	x	x	x	28µM*
SMILES	Vaccinia Venus	HCMV antiviral	Vaccinia mCherry	MARV entry inh	LASV entry inh	FMDV inh
CCC(Nc1ccc(-c2nc(-c3ccco3)no2)cc1[N+](=O)[O-])c1ccccc1 (configuration not stated)	-6%	12	-8%	9%[46.1 µM]	17%[46.1 µM]	10%
COc1ccc(NC(=O)c2ccc(-c3ccc([N+](=O)[O-])cc3)o2)cc1OC	4%	-72*	-13%	u	u	u
C=CC1=C2C=C(C3CC3)N(CCCOC(C)C)C=C2C(=O)C(C)(OC(=O)c2ccco2)C1=O (configuration not stated)	x	x	x	-14%[14.2 µM]	x	x
N#Cc1ccccc1Cn1c(=O)n(Cc2ccc(C(=O)NC3CCN(Cc4ccccc4)CC3)cc2)c(=O)c2ccccc21	-25%	-10	-28%	-2%[46.1 µM]	-1%[46.1 µM]	4%
CCOC(=O)CCCc1ccc(/C(C)=N/NC(N)=S)cc1	u	-23	u	u	u	-25%
CN(C)c1c(Br)cc(C=O)cc1Br	4%	x	44%	x	x	x
O=C(c1ccncc1)N1CCN(c2cc(-c3ccccc3)nc3cc(-c4cccc(Cl)c4)nn23)CC1	u	6	u	x	x	28µM*
COc1ccc(OC)c2c1C(=O)CC2C (configuration not stated)	-10%	15	i	x	x	-15%
COc1ccc(-c2[nH]ncc2CN2CCC(C(=O)N3CCOCC3)CC2)c(F)c1	-9%	-63*	-9%	8%	1%	-5%
CC(C)CN(CC(C)C)S(=O)(=O)c1ccc(C(=O)Nc2sc3c(c2C(N)=O)CC(C)(C)NC3(C)C)cc1	-14%	-97*	-5%	x	-27%[46.1 µM]	-6%
CNC(=O)COC(=O)/C=C/c1cccs1	4%	-12	1%	u	1%	19%
O=C1/C(=C/c2ccncc2)N2CCC1CC2	u	4	-12%	u	u	10%
CCn1c(SCC(=O)Nc2cccc(C)c2)nc2ccccc2c1=O	-2%	-32	5%	u	-22%[46.1 µM]	-6%
O=C(C1CCC(CNc2nc(=S)[nH]c3ccccc23)CC1)N1CCN(c2ccccn2)CC1 (configuration not stated)	-15%	-107*	-15%	-26%	-21%[14.3 µM]	u
COc1cccc(/C=N/NC(=O)c2cc3c(OC)ccc(OC)c3[nH]2)c1O	u	-99*	u	x	x	-20%
CC(=O)/C(N=Nc1cc2c(c([N+](=O)[O-])c1C)C(C)(C)CC2(C)C)=C(\C)O	-14%	11	-13%	6%	-3%	25µM*
Cc1c(-c2cccc(NC(=O)Nc3ccc(Cl)cc3)c2)nc2ncccn12	-16%	-86*	-19%	x	-22%[46.1 µM]	-19%
C1CCN(CCCNC2C3CC4CC(C3)CC2C4)C1 (configuration not stated)	-15%	-84*	i	u	u	-1%
Cc1cccc(CCNC(=O)c2nc(-c3ccc(Cl)cc3)n3c2CCCCC3)c1	-6%	-14	-4%	x	-23%[46.1 µM]	-23%
O=c1c2ccccc2nc(/C=C/c2ccccc2F)n1-c1ccccc1O	x	-92*	x	x	x	u
Cc1sc2ncnc(Nc3ccc(O)cc3)c2c1C	-24%	-32	u	-26%	-17%	-1%
COCCn1c(=O)c(-c2ccc(OC)cc2)nc2cnc(Oc3ccc(OC)cc3)nc21	x	x	x	x	x	-1%
